Inconclusive results are not listed. Where a call stands in place of a potency, no number is given. Values without a mark were called inactive. Active and inactive are the calls of the source. Calls follow the shape of the dose curve; as a rule, active = well fitted activation curve with a large enough effect in the repeat runs; inconclusive = weak or mixed curves; inactive = flat fitted curve, though single readings scatter.
test: A CellTox Green Cytotoxicity Assay to monitor cytotoxicity in HEK293 cells - 40 hour (AID 1224871); details: CellTox Green fluorescence; series mostly up to 76.8 µM; also: nearly all actives have a fitted effect of over 45% in size
Summary of the method: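 Cytotoxicity was tracked continuously in HEK293 cells by a DNA-binding dye excluded from viable cells. Compounds were transferred in DMSO 5 h after seeding; fluorescence was recorded at intervals up to 40 h.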
Potency is read from the fitted curve at half-maximal effect.

| Compound | Potency | cytotoxicity increase |
| --- | --- | --- |
| CN(C)Cc1ccccc1O | inactive | – |
| CC(CCc1ccccc1)NCC(O)c1ccc(O)c(C(N)=O)c1 (configuration not stated) | inactive | – |
| C#C[C@]1(O)CC[C@H]2[C@@H]3[C@H](C)CC4=C(CCC(=O)C4)[C@H]3CC[C@@]21C | inactive | – |
| COC(C)=O | inactive | – |
| CC1(C)CCC[C@]2(C)[C@H]3CC(=O)O[C@]3(C)CC[C@@H]12 | 49 µM (active) | – |
| CC(C)(C)C1CCC(=O)CC1 | inactive | – |
| CC(C)CCOC(=O)/C=C/c1ccccc1 | inactive | – |
| Cc1ccc(C(=O)O)cc1 | inactive | – |
| Nc1ccc(Oc2ccc(Cl)cc2)cc1 | inactive | – |
| CC[C@H](C)COC(=O)/C=C/c1ccc(N=Cc2ccc(OC)cc2)cc1 | 48.9 µM (active) | – |
| CCCC(=O)OC(C)(C)Cc1ccccc1 | 24.5 µM (active) | – |
| C=CCCC(=O)/C=C/C1C(C)=CCCC1(C)C (configuration not stated) | 24.5 µM (active) | – |
| CCCC(=O)OCCc1ccccc1 | 49 µM (active) | – |
| CCCCOC(=O)CC | inactive | – |
| O=C(O)c1cc(O)c2ccccc2c1O | 19.5 µM (active) | – |
| CC(C)(C)CC(C)(C)c1ccc(Nc2ccc(C(C)(C)CC(C)(C)C)cc2)cc1 | – | 0.599% [at 6.97 µM] |
| CC(C(=O)O)c1ccc2c(c1)[nH]c1ccc(Cl)cc12 (configuration not stated) | inactive | – |
| COc1cc2nc(N3CCN(C(=O)c4ccco4)CC3)nc(N)c2cc1OC | – | 63.2% [at 15.8 µM] |
| OCC(F)(F)F | inactive | – |
| C=Cc1cccc(C)c1 | inactive | – |
| O=C(O)c1ccc2cc(C(=O)O)ccc2c1 | inactive | – |
| C[C@@H](O)[C@H](N)C(=O)O | – | -7.08% [at 15.8 µM] |
